Test results reported in the supplement of paper PMC6555819.

Assays:
Experiment in all cases: PBM binding z-score (relative to random genomic background probes); higher = stronger binding; sequences stand for … in GC…GCGATTGACAGCGTAGAATGAAGG
[1] = system: PPARg:RXRa DBDmut IVT, anti-RXR (DBD mutation: RXRa K156A/R161A, NR concentration 270 nM, RXRa partner concentration 90 nM)
Summary of the method: (§1)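 Binding buffer was PBS pH 7.4 with 2% milk, 0.02% Triton X-100, 1 mM DTT, 0.2 mg/mL BSA and 0.4 mg/ml salmon testes DNA. In it, ligand-free nuclear receptor dimers were incubated 1 h on custom Agilent 4×180K protein-binding microarrays carrying double-stranded probes. Antibodies against each partner (one per run) detected binding, and z-scores were calculated against random background probes after regression normalization of scanned fluorescence.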

[2] = system: PPARg:RXRa IVT, anti-PPARg (NR concentration 270 nM, RXRa partner concentration 90 nM)
Summary of the method: as §1

[3] = system: PPARg DBDmut:RXRa IVT, anti-PPARg (DBD mutation: PPARg1 K132A/R137A, NR concentration 270 nM, RXRa partner concentration 90 nM)
Summary of the method: as §1

[4] = system: PPARg DBDmut IVT, anti-PPARg (DBD mutation: PPARg1 K132A/R137A, NR concentration 270 nM)
Summary of the method: as §1

[5] = system: PPARg homodimer (NR concentration 180 nM)
Summary of the method: as §1

[6] = system: PXR:RXRa (NR concentration 270 nM, RXRa partner concentration 90 nM)
Summary of the method: as §1

[7] = system: PXR homodimer (NR concentration 270 nM)
Summary of the method: as §1

[8] = system: RARa:RXR (NR concentration 270 nM, RXRa partner concentration 90 nM)
Summary of the method: as §1

[9] = system: RARa homodimer (NR concentration 270 nM)
Summary of the method: as §1

[10] = system: RARb:RXRa (NR concentration 270 nM, RXRa partner concentration 90 nM)
Summary of the method: as §1

[11] = system: RARb homodimer (NR concentration 270 nM)
Summary of the method: as §1

[12] = system: RARg:RXRa (NR concentration 270 nM, RXRa partner concentration 90 nM)
Summary of the method: as §1

[13] = system: RARg homodimer (NR concentration 270 nM)
Summary of the method: as §1

[14] = system: RXRa DBDmut IVT, anti-RXR (DBD mutation: RXRa K156A/R161A, NR concentration 90 nM)
Summary of the method: as §1

[15] = system: RXRa homodimer (NR concentration 180 nM)
Summary of the method: as §1

[16] = system: THRa:RXRa (NR concentration 90 nM, RXRa partner concentration 90 nM)
Summary of the method: as §1

[17] = system: THRa homodimer (NR concentration 90 nM)
Summary of the method: as §1

[18] = system: VDR homodimer (NR concentration 270 nM)
Summary of the method: as §1

Row | Sequence | PBM binding z-score [1] | PBM binding z-score [2] | PBM binding z-score [3] | PBM binding z-score [4] | PBM binding z-score [5] | PBM binding z-score [6] | PBM binding z-score [7] | PBM binding z-score [8] | PBM binding z-score [9] | PBM binding z-score [10] | PBM binding z-score [11] | PBM binding z-score [12] | PBM binding z-score [13] | PBM binding z-score [14] | PBM binding z-score [15] | PBM binding z-score [16] | PBM binding z-score [17] | PBM binding z-score [18]
1 | TGAATGAGGCTAAAGATCAGGGAACGTGGCGTCG | -0.0886 | 1.02 | 0.37 | -0.283 | -0.62 | -0.523 | -0.778 | -0.214 | -0.864 | 0.177 | -0.821 | -0.0145 | 0.0972 | -0.642 | 0.184 | 0.0902 | -1.04 | -0.642
2 | ATCGAAAGCTCGACGAGGTGAGTATACACCGTTT | -0.441 | 0.00949 | 0.478 | 0.316 | -0.162 | -0.321 | -0.326 | -0.226 | -0.876 | -0.148 | -0.193 | -0.12 | 0.303 | -0.125 | 0.189 | 1.02 | 0.249 | -0.291
3 | ATCTCTAGGTAACCAAGTTTAGTGAATGCCGAAC | 3.62 | 2.79 | 0.887 | 1.75 | 0.787 | 0.564 | 0.333 | 0.55 | 1.08 | 0.627 | 0.287 | 0.383 | 0.348 | 0.384 | 0.298 | 0.78 | 0.672 | 0.855
4 | CCAGACAGGTGAGAAGGTACCTCAGCCTCGATTA | 0.836 | 0.42 | -0.603 | -0.799 | 0.408 | -0.434 | -0.569 | -0.0825 | -0.214 | 0.313 | 0.101 | 0.161 | 0.0168 | 0.0456 | 0.155 | 0.0348 | 0.0556 | -0.352
5 | GTTAGTTGGTCAGTAAAAGGTCACACACCGGTCG | 2.02 | 3.66 | 1.57 | 0.79 | 5.74 | 5.26 | 1.74 | 6.27 | 3.99 | 4.39 | 5.25 | 5.67 | 5.37 | 1.14 | 6.08 | 3.68 | 2.18 | 2.3
6 | ACTTACGGGTCAACGAGGATATAGCACGCGTATA | 3.44 | 3.76 | 1.49 | 1.58 | 2.26 | 3.34 | 0.678 | 4.19 | 1.35 | 3.88 | 2.74 | 5.35 | 4.72 | 2.12 | 5.48 | 3.55 | 0.687 | 2.15
7 | TCCTATAGGTAAAAGGTGAAAGTCGGTGTGGTAA | 3.53 | 3.95 | 0.0451 | 0.327 | 1.1 | 1.66 | 0.259 | 2.87 | 0.703 | 1.85 | 1.55 | 1.83 | 0.492 | 1.1 | 2.64 | 1.56 | 0.0134 | -0.175
8 | AGAATGAGGTTATACGCAGATCAGGGAAGAAAGT | 2.73 | 2.31 | 1.31 | 0.997 | 0.831 | 1.14 | 0.481 | 1.59 | 0.675 | 1.52 | 0.779 | 1.67 | 0.985 | 1.47 | 2.3 | 2.22 | 0.465 | 0.945
9 | AGAATGAGGTTACCAATGATCAGGGAAACGCTTG | 3.69 | 3.24 | 1.14 | 0.416 | 0.494 | 1.05 | -0.11 | 1.83 | 0.362 | 2.03 | 0.796 | 2.23 | 1.63 | 0.994 | 2.62 | 2.61 | 0.788 | 0.0566
10 | ATCTCTAGATAAAGTTCAGTGAAAGATCGATAGA | -0.492 | 0.294 | 0.931 | 0.898 | 0.994 | 1.36 | 1.39 | 0.786 | 1.06 | 2.17 | 1.84 | 1.4 | 2.06 | 0.839 | 0.79 | 0.243 | -0.14 | 1.66
11 | CCTCGGAGGACAGAAGCTCAGAGCTGTCCGCTTT | -0.36 | -1.19 | -1.19 | -2.47 | -1.01 | -1.09 | -1.12 | -1.41 | -0.553 | 0.0741 | -0.763 | -0.638 | -0.103 | -0.29 | -0.985 | -0.606 | -1.12 | -0.819
12 | GCTGCTAGGTCAACTGACGGTCAGCTAAAGCTCG | 5.14 | 4.49 | 0.437 | -0.0795 | 4.42 | 2.08 | -0.874 | 4.58 | 1.05 | 4.56 | 4.31 | 6.76 | 5.94 | 1.64 | 3.33 | 3.21 | 0.993 | -0.00537
13 | CCTGATAGGTCAATGGTCAGCTAAAGCAGCTCGC | 3.36 | 3.31 | -0.515 | -0.301 | 2.74 | 2.07 | 0.0154 | 2.95 | 0.334 | 4.06 | 3.38 | 4.62 | 4.89 | 1.32 | 3.76 | 1.72 | -0.0298 | 0.339
14 | TCTAGTTGGTCAAAGGGCACACACTCGAAATGCG | 2.22 | 3.89 | 0.5 | 0.679 | 1.73 | 1.7 | 0.178 | 2.72 | 0.588 | 2.6 | 2.36 | 2.72 | 1.97 | 0.876 | 2.62 | 1.12 | -0.0377 | 0.575
15 | TGAATGAGGTTAAAAGATCAGGGAACGTTGCAAA | 1.14 | 2.17 | 0.743 | 0.45 | 0.137 | 1.26 | 0.0168 | 2.04 | 0.336 | 1.72 | 0.578 | 2.56 | 1.18 | 0.605 | 2.79 | 1.83 | -0.00624 | 0.327
